Test results from PubChem BioAssay (NCATS).
Inconclusive results are not listed. Entries that show only a call come without a potency. Calls of active or inactive are those of the source. The call rests on the fitted dose curve; in most records, active means well fitted inhibition curve with a large enough effect; inconclusive means small, poorly fitted or top-dose-only effect; inactive means flat fitted curve, though single readings scatter.

tested on: CP185; assay: qHTS profiling for inhibitors of Plasmodium falciparum proliferation (AID 504749); further: nearly all actives have a fitted effect of over 60% in size; settings: P. falciparum in erythrocytes, SYBR Green DNA, 72 h; series mostly up to 28.7 µM
Method in brief: (§1)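 Three-day growth assay of blood-stage parasites in erythrocytes (0.3% parasitemia, 2.5% hematocrit) at 37 C, 5% CO2, quantified by SYBR Green DNA staining after overnight detergent lysis.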
Potency means the concentration at half of the fitted maximal effect.

Compound | Potency
CC(=O)N1CCN(c2ccc(OC[C@@H]3CO[C@@](Cn4ccnc4)(c4ccc(Cl)cc4Cl)O3)cc2)CC1 | inactive
OC[C@H](S)CS | inactive
N[C@H](COP(=O)(O)O)C(=O)O | inactive
C[N+]1(C)[C@@H]2CC(OC(=O)[C@@H](CO)c3ccccc3)C[C@@H]1[C@H]1O[C@H]12 (some centres not stated) | inactive
C(=C/c1ccccc1)/CN1CCN(C(c2ccccc2)c2ccccc2)CC1 | inactive
COc1cc2nc(N(C)CCCNC(=O)[C@@H]3CCCO3)nc(N)c2cc1OC | inactive

tested on: CP191; assay: as above; settings: P. falciparum in erythrocytes, SYBR Green DNA, 72 h; series mostly up to 28.7 µM
Method in brief: as §1

Compound | Potency
CC(=O)N1CCN(c2ccc(OC[C@@H]3CO[C@@](Cn4ccnc4)(c4ccc(Cl)cc4Cl)O3)cc2)CC1 | inactive
OC[C@H](S)CS | inactive
N[C@H](COP(=O)(O)O)C(=O)O | inactive
C[N+]1(C)[C@@H]2CC(OC(=O)[C@@H](CO)c3ccccc3)C[C@@H]1[C@H]1O[C@H]12 (some centres not stated) | inactive
C(=C/c1ccccc1)/CN1CCN(C(c2ccccc2)c2ccccc2)CC1 | inactive
COc1cc2nc(N(C)CCCNC(=O)[C@@H]3CCCO3)nc(N)c2cc1OC | inactive

tested on: CP192; assay: as above; settings: P. falciparum in erythrocytes, SYBR Green DNA, 72 h; series mostly up to 28.7 µM
Method in brief: as §1

Compound | Potency
CC(=O)N1CCN(c2ccc(OC[C@@H]3CO[C@@](Cn4ccnc4)(c4ccc(Cl)cc4Cl)O3)cc2)CC1 | inactive
OC[C@H](S)CS | inactive
N[C@H](COP(=O)(O)O)C(=O)O | inactive
C[N+]1(C)[C@@H]2CC(OC(=O)[C@@H](CO)c3ccccc3)C[C@@H]1[C@H]1O[C@H]12 (some centres not stated) | inactive
C(=C/c1ccccc1)/CN1CCN(C(c2ccccc2)c2ccccc2)CC1 | inactive
COc1cc2nc(N(C)CCCNC(=O)[C@@H]3CCCO3)nc(N)c2cc1OC | inactive

tested on: CP194; assay: as above; settings: P. falciparum in erythrocytes, SYBR Green DNA, 72 h; series mostly up to 28.7 µM
Method in brief: as §1

Compound | Potency
OC[C@H](S)CS | inactive
N[C@H](COP(=O)(O)O)C(=O)O | inactive
C(=C/c1ccccc1)/CN1CCN(C(c2ccccc2)c2ccccc2)CC1 | inactive
COc1cc2nc(N(C)CCCNC(=O)[C@@H]3CCCO3)nc(N)c2cc1OC | inactive

tested on: CP201; assay: as above; settings: P. falciparum in erythrocytes, SYBR Green DNA, 72 h; series mostly up to 28.7 µM
Method in brief: as §1

Compound | Potency
CC(=O)N1CCN(c2ccc(OC[C@@H]3CO[C@@](Cn4ccnc4)(c4ccc(Cl)cc4Cl)O3)cc2)CC1 | inactive
OC[C@H](S)CS | inactive
N[C@H](COP(=O)(O)O)C(=O)O | inactive
C[N+]1(C)[C@@H]2CC(OC(=O)[C@@H](CO)c3ccccc3)C[C@@H]1[C@H]1O[C@H]12 (some centres not stated) | inactive
C(=C/c1ccccc1)/CN1CCN(C(c2ccccc2)c2ccccc2)CC1 | inactive
COc1cc2nc(N(C)CCCNC(=O)[C@@H]3CCCO3)nc(N)c2cc1OC | inactive

tested on: CP203; assay: as above; settings: P. falciparum in erythrocytes, SYBR Green DNA, 72 h; series mostly up to 28.7 µM
Method in brief: as §1

Compound | Potency
OC[C@H](S)CS | inactive
N[C@H](COP(=O)(O)O)C(=O)O | inactive
C[N+]1(C)[C@@H]2CC(OC(=O)[C@@H](CO)c3ccccc3)C[C@@H]1[C@H]1O[C@H]12 (some centres not stated) | inactive
C(=C/c1ccccc1)/CN1CCN(C(c2ccccc2)c2ccccc2)CC1 | inactive
COc1cc2nc(N(C)CCCNC(=O)[C@@H]3CCCO3)nc(N)c2cc1OC | inactive

tested on: CP211; assay: as above; settings: P. falciparum in erythrocytes, SYBR Green DNA, 72 h; series mostly up to 28.7 µM
Method in brief: as §1

Compound | Potency
CC(=O)N1CCN(c2ccc(OC[C@@H]3CO[C@@](Cn4ccnc4)(c4ccc(Cl)cc4Cl)O3)cc2)CC1 | inactive
OC[C@H](S)CS | inactive
N[C@H](COP(=O)(O)O)C(=O)O | inactive
C[N+]1(C)[C@@H]2CC(OC(=O)[C@@H](CO)c3ccccc3)C[C@@H]1[C@H]1O[C@H]12 (some centres not stated) | inactive
C(=C/c1ccccc1)/CN1CCN(C(c2ccccc2)c2ccccc2)CC1 | inactive
COc1cc2nc(N(C)CCCNC(=O)[C@@H]3CCCO3)nc(N)c2cc1OC | inactive

tested on: CP217; assay: as above; settings: P. falciparum in erythrocytes, SYBR Green DNA, 72 h; series mostly up to 28.7 µM
Method in brief: as §1

Compound | Potency
CC(=O)N1CCN(c2ccc(OC[C@@H]3CO[C@@](Cn4ccnc4)(c4ccc(Cl)cc4Cl)O3)cc2)CC1 | inactive
OC[C@H](S)CS | inactive
N[C@H](COP(=O)(O)O)C(=O)O | inactive
C[N+]1(C)[C@@H]2CC(OC(=O)[C@@H](CO)c3ccccc3)C[C@@H]1[C@H]1O[C@H]12 (some centres not stated) | inactive
C(=C/c1ccccc1)/CN1CCN(C(c2ccccc2)c2ccccc2)CC1 | inactive
COc1cc2nc(N(C)CCCNC(=O)[C@@H]3CCCO3)nc(N)c2cc1OC | inactive

tested on: CP237; assay: as above; settings: P. falciparum in erythrocytes, SYBR Green DNA, 72 h; series mostly up to 28.7 µM
Method in brief: as §1

Compound | Potency
CC(=O)N1CCN(c2ccc(OC[C@@H]3CO[C@@](Cn4ccnc4)(c4ccc(Cl)cc4Cl)O3)cc2)CC1 | inactive
OC[C@H](S)CS | 2.24 µM (active)
N[C@H](COP(=O)(O)O)C(=O)O | inactive
C[N+]1(C)[C@@H]2CC(OC(=O)[C@@H](CO)c3ccccc3)C[C@@H]1[C@H]1O[C@H]12 (some centres not stated) | inactive
C(=C/c1ccccc1)/CN1CCN(C(c2ccccc2)c2ccccc2)CC1 | 3.55 µM (active)
COc1cc2nc(N(C)CCCNC(=O)[C@@H]3CCCO3)nc(N)c2cc1OC | inactive

tested on: CP238; assay: as above; settings: P. falciparum in erythrocytes, SYBR Green DNA, 72 h; series mostly up to 28.7 µM
Method in brief: as §1

Compound | Potency
CC(=O)N1CCN(c2ccc(OC[C@@H]3CO[C@@](Cn4ccnc4)(c4ccc(Cl)cc4Cl)O3)cc2)CC1 | inactive
OC[C@H](S)CS | inactive
N[C@H](COP(=O)(O)O)C(=O)O | inactive
C[N+]1(C)[C@@H]2CC(OC(=O)[C@@H](CO)c3ccccc3)C[C@@H]1[C@H]1O[C@H]12 (some centres not stated) | inactive
C(=C/c1ccccc1)/CN1CCN(C(c2ccccc2)c2ccccc2)CC1 | inactive
COc1cc2nc(N(C)CCCNC(=O)[C@@H]3CCCO3)nc(N)c2cc1OC | inactive
